Experimental data published in ChEMBL document CHEMBL4513216, “Probing the Open Global Health Chemical Diversity Library for Multistage-Active Starting Points for Next-Generation Antimalarials” (ACS Infect Dis, 2020).
Screen size: about 65,000 compounds; about 2,100 (3.2%) showed an effect of 50% or more. The median lay at about -52%. What follows is part of a selection rich in strong results, with near analogues and random picks from the rest.

tested on: Plasmodium falciparum; experiment: Screen against P. falciparum Asexual Blood Stage (ABS), at 5uM; format: functional, Dd2; details: tested at 5 uM

| Compound | INHIBITION [%] |
| --- | --- |
| CC(C)(NCc1cccc(O)c1)c1ccc2c(c1)OCO2 | 88.9 |
| CN1C(Cn2cccn2)C[C@@H]2CN(Cc3cccnc3)CC[C@@H]21 (stereo partly specified) | 11.2 |
| O=C1CSC(c2ccc(O)cc2)c2sccc2N1 (stereo unspecified) | -74.5 |
| c1ccc(OC[C@]23COC[C@H]2CN(Cc2ccoc2)C3)nc1 | 15.8 |
| CC[C@@H]1N(C)CCC[C@]12CCC(=O)N2Cc1ccncc1 | 3.77 |
| Cc1noc(C)c1CN1C[C@@H]2COC[C@@H](C(=O)N3CCCO3)[C@@H]2C1 | -40.4 |
| Cc1cnc(NCCc2c[nH]cn2)nc1-c1ccnn1C | -84 |
| CCN1C[C@H]2[C@@H](C1)N(c1ncc(F)cn1)CC[C@H]2OC | 35.7 |
| CCOC(C)c1noc(CN(C)C(=O)C2C(C)(C)C2(C)C)n1 (stereo unspecified) | -124 |
| c1cncc(COC[C@@H]2CCC[C@]23CNCCO3)c1 | -12.9 |
| CC(C)n1[nH]c(=O)c2c1NC(=O)CSC2c1cccc(OCC(N)=O)c1 (stereo unspecified) | -96.5 |
| CN1CCN(S(=O)(=O)c2cccc(F)c2)Cc2cccnc21 | -37.8 |
| Cc1ccc(C(=O)N2C[C@@H]3OCCN(C(C)C)[C@@H]3C2)cn1 | -18.4 |
| CN(C)Cc1cncc2c1CCN(Cc1ccoc1)C2 | -67.1 |
| O=C(c1cccc(F)c1)N1C[C@H]2CN(Cc3ccccn3)C[C@H]2C1 | 0.82 |
| CN(C)CCN1CCC(NC2CSCCc3ccccc32)CC1 (stereo unspecified) | 76.5 |
| c1cc(CN2CCO[C@@H]3CNC[C@@H]32)co1 | -38.2 |
| c1cnc(NC[C@@H]2CCC[C@@H]3CN(Cc4csnn4)C[C@@H]32)nc1 | 47.7 |
| CN1CCCC1c1cccc(Cc2ccc(F)cc2)n1 (stereo unspecified) | 62.1 |
| Cc1ccc(S(=O)(=O)N2C[C@@H]3CCN[C@@H]3C2)cc1 | 4.39 |
| Cc1nc2c(c(NCc3cc4ccccc4s3)n1)CCNCC2 | 89.2 |
| O=C1CSC(c2ccsc2)c2c(n(C3CCCC3)[nH]c2=O)N1 (stereo unspecified) | -94.4 |
| O=C(c1ccncc1)N1C[C@@H]2OCCN(CCN3CCCC3)[C@@H]2C1 | -29.2 |
| CN(C)C(=O)C1CCC2(CCNCC2)C1 (stereo unspecified) | -63 |
| Cc1cccc(CO[C@@H]2CC[C@H]3[C@H]2OCCN3Cc2ccsc2)n1 | -46.8 |
| O=C1N(c2cncnc2)CCC12CCCN(Cc1cccnc1)C2 (stereo unspecified) | -88.1 |

| Compound | INHIBITION [%] |
| --- | --- |
| Cc1c(C2N3CC4(C)CN2CC(C)(C3)C4=O)[nH]c(=O)[nH]c1=O (stereo unspecified) | -53.4 |
| COc1ncccc1CN1C[C@@H]2OCCN(CCN(C)C)[C@@H]2C1 | -3.36 |
| COCCN1CCN(c2ccc(C)nn2)Cc2ccc(C)nc21 | -54.8 |
| CC(C)N(C)Cc1cncc2c1CCN(CC1CC1)C2 | -87.9 |
| c1cncc(OC[C@@]23CCC[C@@H]2CN(CC2CCOCC2)C3)c1 | 39 |
| CC(c1ccccc1F)N1CCN(C(=O)Cc2ccncc2)CC1 (stereo unspecified) | -41.8 |
| COc1ccc(C(=O)C2CCCN(Cc3cc(C)n[nH]3)C2)c(OC)c1 (stereo unspecified) | -4.88 |
| CN(C)c1ncc2c(n1)C1(CCN(CC3CC3)C1)COC2 (stereo unspecified) | -2.79 |
| NC(=O)CN1CCCN(C(=O)Cc2ccc3ccccc3c2)CC1 | -22.8 |
| CSc1ccc(CNC2CCN(CCc3ccncc3)CC2)cc1 | 93 |
| Cc1nc2c(c(NCc3nc4ccccc4s3)n1)CCNCC2 | 71.3 |
| O=C(c1cnccn1)N1CCN2C[C@H](Oc3cccnc3)C[C@H]2C1 | -106 |
| O=C(c1ccc(F)c(F)c1)N1C[C@H]2CNC[C@H]2C1 | -51.2 |
| c1ccc(COC[C@@H]2CCC[C@@]23CNCCO3)nc1 | 48.6 |
| COc1ccc(CCNCc2ccco2)cc1OC | 5.79 |
| CC(NCc1ccc(OCC(N)=O)cc1)c1ccc2c(c1)CCCC2 (stereo unspecified) | 73.4 |
| COc1cc(N2CCC[C@]3(C(=O)O)CN(C(C)C)C[C@@H]3C2)ncn1 | -85.1 |
| Cc1nnc([C@@H]2CC[C@@H]3[C@@H](CCN3Cc3ccccn3)O2)o1 | -18 |
| O=C1CCCN1CCN1CC=C(c2cnn(C3CCS(=O)(=O)C3)c2)CC1 (stereo unspecified) | -88.6 |
| Cc1cccc(CN2CCCC[C@H]3CN(c4ncccn4)C[C@H]32)c1 | -35.2 |
| Cc1cccc(CN2CCN3C[C@H](Oc4cncnc4)C[C@H]3C2)n1 | -87 |
| CCc1noc(CN(C)CCC(=O)Nc2ccc(C#N)c(Cl)c2)n1 | 11.3 |
| CN1CCCCC1c1cncc(Cl)n1 (stereo unspecified) | -143 |
| COc1cc(C2c3c(n[nH]c3C)N=C3COC(=O)C32)cc(Br)c1O (stereo unspecified) | 91 |
| Cc1csc(CN2CC[C@H]3C[C@H](C)O[C@@H]3C2)n1 | -59.9 |
| O=C(N1CCOCC1)N1CCCC2(CCCNC2)C1 (stereo unspecified) | -45.8 |

| Compound | INHIBITION [%] |
| --- | --- |
| CCC1CCCN(Cc2nc(N)c3ccccc3n2)C1 (stereo unspecified) | 74 |
| O=C(NC1CC(F)(F)C1)[C@]12COC[C@H]1CN(Cc1cccnc1)C2 | -63.2 |
| FC(F)Oc1ccccc1CN1CCCC(c2nccn2CC2CC2)C1 (stereo unspecified) | 86.4 |
| C[C@@H]1CN(C2CCOC2)C[C@]12CCN(c1cccnc1)C2=O (stereo partly specified) | -78.9 |
| CN(C)CCOCc1cncc2c1CCN(C1CCOC1)C2 (stereo unspecified) | -63.4 |
| Cn1c(=O)n(C)c2cc(C3SCC(=O)Nc4ccsc43)ccc21 (stereo unspecified) | -86.5 |
| Cc1cnc(N2CCc3c(cnc(C)c3C(=O)O)C2)nc1 | -89.7 |
| CCO[C@@H]1CC[C@H]2[C@H]1OCCN2CC1CCC1 | -47.6 |
| COCCNc1nc2c(c(NCc3cnc(C)c(C)c3)n1)CCNCC2 | -67.4 |
| Fc1cccnc1O[C@@H]1CN(Cc2ccccn2)[C@@H]2CCCO[C@@H]21 | -14 |
| Cc1ccc(-c2noc(CC[C@@H]3CCCN4CCCC[C@H]34)n2)nn1 | -74.3 |
| Cc1nc(C2(NCc3cc(C#N)ccc3F)CCCCC2)no1 | -10.8 |
| N#Cc1ccc(N2CCC(OC3CCOCC3)CC2)cc1Cl | -184 |
| Cc1ncc(CN(C)C2CCCN(CCc3ccccc3)C2)n1C (stereo unspecified) | 90 |
| CCOc1ccc2ccccc2c1CNCC1CCS(=O)(=O)C1 (stereo unspecified) | 74.9 |
| Nc1nc2c(c(N3CCCC(c4nnc5ccccn45)C3)n1)CCNC2 (stereo unspecified) | 84.8 |
| CN(Cc1cc(C2CC2)on1)C(=O)CN1CC(c2ccccc2)CC1=O (stereo unspecified) | -67.9 |
| c1ccc(CN2C[C@@H]3OCCN(c4ncccn4)[C@@H]3C2)nc1 | -56.2 |
| O=C(Cc1ccccn1)N1C[C@H]2CN(Cc3ccccn3)C[C@H]2C1 | -68.5 |
| O=C(NC[C@H]1C[C@@H]2CCN1C[C@@H]2CN1CCCCC1)c1ccco1 | -92.2 |
| Cn1ncc2c1NC(=O)CSC2c1ccc2c(c1)OCO2 (stereo unspecified) | -86 |
| Oc1ccc(Cl)cc1CNCc1ccccc1Cl | 76.4 |
| Cc1cccnc1CC(C)NC1Cc2ccccc2C1 (stereo unspecified) | 89.2 |
| CCC(=O)NCC(=O)NC(Cc1ccccc1)c1sccc1C (stereo unspecified) | 85.5 |
| CCn1ccnc1CN1CCCN(C(=O)Cc2ccc(F)cc2)CC1 | -4.98 |
| Cc1nc(CO[C@@H]2CN(Cc3ccccn3)[C@@H]3COC[C@@H]32)cs1 | -6.87 |

| Compound | INHIBITION [%] |
| --- | --- |
| COCCNC(=O)[C@@]12CCO[C@@H]1CCN(Cc1cc(C)on1)C2 | -32 |
| Fc1cccc(CN2C[C@@H]3CN(Cc4ccccn4)C[C@@H]3C2)c1 | 89.4 |
| Clc1ccc(C2(CNC3=NCCN3)CCCCC2)cc1 | 90.2 |
| O=C(NCc1ccncc1)C1=NOC2(CCCNC2)C1 (stereo unspecified) | -6.12 |
| Cc1cc(N2CCCN3CCC[C@H]3C2)n2nc(C)c(C)c2n1 | 9.89 |
| c1ccc(NC[C@@H]2CCC[C@@H]3CN(Cc4cccnc4)C[C@@H]32)nc1 | 75 |
| c1cnc(NC[C@@H]2CCC[C@@H]3CN(Cc4cc[nH]n4)C[C@@H]32)nc1 | -16.9 |
| COc1cc(Oc2ncccc2C(F)(F)F)ccc1CN1CCCC1 | 79.4 |
| COCCN1C[C@@H]2OCCN(c3ccnc(N(C)C)n3)[C@@H]2C1 | -31.1 |
| CN1CCCC1c1ccc(N2CCOCC2)cn1 (stereo unspecified) | -144 |
| Clc1ccc(C2(CNC3=NCCN3)CCCC2)cc1 | 83.7 |
| CC(C)N1[C@H](CN2CCCC2)C[C@@H]2CN(Cc3ccoc3)CC[C@@H]21 | 76.2 |
| CCn1ccnc1CN1CCCN(C(=O)Cc2ccccc2C)CC1 | -41.3 |
| Cc1ncsc1CN1CCO[C@H]2[C@H](Oc3ccccn3)CC[C@@H]21 | -24.4 |
| Cc1nc(CN2CCCCC2Cn2cccn2)nc2ccccc12 (stereo unspecified) | 70.4 |
| O=C(c1cccnc1)N1CCN2C[C@H](Oc3cncnc3)C[C@H]2C1 | -64.5 |
| Cc1cc(C[C@@H]2CCC[C@H]2NCc2cc(C)c(O)c(C)c2)on1 | 79.9 |
| FC1(F)CCNCC12CCN(c1ccccn1)C2 (stereo unspecified) | 58.6 |
| CN(c1ncccc1C#N)C1CCN(CCc2ccncc2)CC1 | 30.8 |
| CS(=O)(=O)N1CCO[C@@H]2CN(Cc3ccncc3)C[C@@H]2C1 | -25.9 |
| O=C(CC(F)(F)F)N1C[C@H]2CCN[C@H]2C1 | -86.8 |
| Fc1ccccc1CN1CCCC2(CCN(c3ncccn3)C2)C1 (stereo unspecified) | -15.8 |
| CC(C)(C)c1cc(CN2C[C@@H]3CC[C@H]2CN(Cc2ccccn2)C3)n[nH]1 | 74.1 |
